# Experimental data taken from the supplement of paper PMC7156485.
# Key:
# Conditions in all cases: concentration: 10 µM; 24 h
# HCC1569 [1] = assay: cell number relative to DMSO (% of DMSO); higher = more cells (less growth inhibition / toxicity)
# Method in brief: (§1)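 Cells were seeded at 800 per well in 384-well plates with RPMI containing 10% FBS; both HCC1569 and TDF lines were used. Compounds were added at 10 µM for 24 h at 37 °C, in triplicate, before fixation in 3.7% formaldehyde and staining with a rabbit anti-H1.0 antibody, an AlexaFluor 647 secondary and DAPI. H1.0 nuclear intensity or cell number is reported as percent of the plate control using the median of replicates, and HCC1569 values were smoothed for positional effects.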
# TDF [2] = assay: as above
# Method in brief: as §1
# TDF [3] = assay: H1.0 immunofluorescence intensity relative to DMSO (% of DMSO); higher = stronger H1.0 induction, active = 120 or more
# Method in brief: as §1
# HCC1569 [4] = assay: H1.0 immunofluorescence intensity relative to DMSO (% of DMSO); higher = stronger H1.0 induction, active = 140 or more
# Method in brief: as §1
# 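Throughout, for H1.0 immunofluorescence intensity relative to DMSO: TDF is a line of transformed human dermal fibroblasts of mesenchymal origin.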
# 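Throughout, for cell number relative to DMSO: TDF denotes transformed human dermal fibroblasts of mesenchymal origin.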
SMILES,cell number (HCC1569 [1]),cell number (TDF [2]),H1.0 immunofluorescence intensity (TDF [3]),H1.0 immunofluorescence intensity (HCC1569 [4])
"O=c1[nH]c2ccccc2n1C1CCN(Cc2ccc(-c3nc4cc5[nH]cnc5cc4nc3-c3ccccc3)cc2)CC1 [Akt Inhibitor VIII, Isozyme-Selective, Akti-1/2]",75.9,81.2,105 (inactive),131 (inactive)
C[N+]1([O-])C2CCC1CC(OC(=O)C(CO)c1ccccc1)C2.Cl (stereo not given),97.9,107,92.4 (inactive),85 (inactive)
NC(C(=O)O)c1cc(=O)[nH]o1 (racemic),104,103,92.2 (inactive),92.6 (inactive)
Cl.OCC1C(O)C(O)C2C(O)CCN12 (stereo not given),101,111,97 (inactive),97.5 (inactive)
Cl.Cl.Cn1cnc(CCN)c1 [1-Methylhistamine dihydrochloride],98.1,110,86.4 (inactive),95.3 (inactive)
"CCCN(CCC)CCc1c[nH]c2ccc(C(N)=O)cc12.O=C(O)C=CC(=O)O [N,N-Dipropyl-5-carboxamidotryptamine maleate]",99.4,104,97 (inactive),98.9 (inactive)
O=C1C=C2C(=CCOC2O)O1 (stereo not given) [Patulin],22.4,8.4,224 (active),132 (inactive)
CC1CCCC=CC2CC(O)CC2C(O)C=CC(=O)O1 (stereo not given) [Brefeldin A],68.2,52.6,132 (active),208 (active)
CCCCCC=CCC(C=CC=CCC=CCCCC(=O)O)OO (stereo not given),102,101,102 (inactive),99.8 (inactive)
C[N+]1(C)C2CCC1CC(OC(=O)C(CO)c1ccccc1)C2.[Br-] (stereo not given) [Atropine methyl bromide],102,105,91.2 (inactive),93.9 (inactive)
COCC1OC(=O)c2coc3c2C1(C)C1=C(C3=O)C2CCC(=O)C2(C)CC1OC(C)=O (stereo not given) [Wortmannin from Penicillium funiculosum],41.7,100,89.5 (inactive),153 (active)
Br.CCCN(CCC)C1CCc2cccc(O)c2C1 (stereo not drawn) [R-(+)-8-Hydroxy-DPAT hydrobromide],99.2,90.1,105 (inactive),96.5 (inactive)
CNC(=O)Oc1ccc2c(c1)C1(C)CCN(C)C1N2C.CNC(=O)Oc1ccc2c(c1)C1(C)CCN(C)C1N2C.O=S(=O)(O)O (stereo not given) [Physostigmine sulfate],97.1,102,90.4 (inactive),106 (inactive)
Clc1ccc(C2CC3CCC2N3)cn1 (racemic),102,96.3,90.6 (inactive),81.4 (inactive)
COc1cc(C=C(C#N)C#N)cc(O)c1O [Tyrphostin AG 34],102,97.9,96.3 (inactive),114 (inactive)
C1CCc2nnnn2CC1 [Pentylenetetrazole],102,113,99 (inactive),98.1 (inactive)
COc1ccc(C(=O)OC2CC3CCC(C2)N3C)cc1OC (stereo not given) [Convolvamine],105,96.1,97.8 (inactive),90 (inactive)
CC(=O)NCCc1c[nH]c2ccccc12 [N-Acetyltryptamine],101,97.5,104 (inactive),94.1 (inactive)
COc1cc(=O)oc(C=CC=CC=CC(C)=CC2(C)OC(C)C(C)(O)C2O)c1C (stereo not given) [Citreoviridin],36.3,38.6,123 (active),77.4 (inactive)
O=C(O)c1cc[c]([Hg][Cl])cc1 [4-Chloromercuribenzoic acid],102,111,91.8 (inactive),92.6 (inactive)
CC1CC2CCC(O2)C(C)C(=O)OC(C)CC2CCC(O2)C(C)C(=O)OC(C)CC2CCC(O2)C(C)C(=O)OC(C)CC2CCC(O2)C(C)C(=O)O1 (stereo not given) [Nonactin],60.4,50.1,118 (inactive),148 (active)
COC1=CC(=O)OC(C=Cc2ccccc2)C1 (racemic),104,92,95.5 (inactive),83 (inactive)
"C[C@]12CC[C@@H](O)C[C@@H]1CC[C@@H]1[C@@H]2CC[C@]2(C)[C@@H](O)CC[C@@H]12 [5alpha-Androstane-3alpha,17beta-diol]",103,104,97.3 (inactive),88.8 (inactive)
"O=[N+]([O-])c1ccc(O[C@@H]2O[C@H](CO)[C@@H](O)[C@H](O)[C@H]2F)c([N+](=O)[O-])c1 [2,4-Dinitrophenyl 2-fluoro-2-deoxy-beta-D-glucopyranoside]",105,111,86.5 (inactive),93.2 (inactive)
C[N+](C)(C)CCOC(=O)CBr.[Br-] [Bromoacetylcholine bromide],98.5,122,87.8 (inactive),85.7 (inactive)
